In PubChem BioAssay AID1159580 (chemical genetic matrix, 2015):
Several values for one entry are separate records, joined by “and”; a condition that tells them apart may be missing. Equal values may be shown once. About 2,000 (36%) of roughly 5,500 compounds were called active. Another 18% or so got no clear call; they are omitted. No stated cut-off is given here; in the data, active means normalized growth mostly below about 0.91 (no sharp cut-off); inconclusive means no clear call, values can overlap the other calls; inactive means mostly above about 0.92. This is one part of the list.

Test: chemical genetic growth profiling, strain panel (AID 1159580);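 further: tested at 20 µM; growth read once vehicle control cultures reached saturation at 30 °C; 1 = growth at the plate median or of vehicle wells; lower values mean less growth of the strain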
Conditions: S. cerevisiae deletion strains, growth OD

Measured: normalized growth

COc1cc(CNC(=O)CCCC/C=C/C(C)C)ccc1O
inactive: locus YAL013W, strain DEP1, hits give low values 1.01 | locus YAL021C, strain ccr4, hits give low values 0.971 | locus YAL026C, strain drs2, hits give low values 0.994 | locus YAL030W, strain snc1, hits give low values 0.987 | locus YBL061C, strain skt5, hits give low values 0.99 | locus YBR009C, strain hhf1, hits give low values 0.951 | locus YBR021W, strain FUR4, hits give low values 0.978 | locus YBR023C, strain chs3, hits give low values 0.975 | locus YBR171W, strain sec66, hits give low values 0.979 | locus YBR229C, strain ROT2, hits give low values 0.994 | locus YBR231C, strain swc5, hits give low values 0.981 | locus YBR279W, strain paf1, hits give low values 0.983 | locus YCL011C, strain gbp2, hits give low values 0.979 | locus YCL016C, strain dcc1, hits give low values 0.989 | locus YCL029C, strain bik1, hits give low values 0.988 | locus YCL069W, strain vba3, hits give low values 0.992 | locus YCR088W, strain abp1, hits give low values 0.964 | locus YDL005C, strain med2, hits give low values 0.965 | locus YDL035C, strain GPR1, hits give low values 0.972 | locus YDL040C, strain nat1, hits give low values 0.997 | locus YDL074C, strain BRE1, hits give low values 0.979 | locus YDL101C, strain DUN1, hits give low values 1.01 | locus YDL134C, strain PPH21, hits give low values 1 | locus YDL185W, strain tfp1, hits give low values 0.986 | locus YDL192W, strain arf1, hits give low values 0.989 | locus YDR001C, strain nth1, hits give low values 0.997 | locus YDR069C, strain doa4, hits give low values 0.981 | locus YDR101C, strain arx1, hits give low values 0.969 | locus YDR137W, strain rgp1, hits give low values 0.997 | locus YDR159W, strain sac3, hits give low values 0.999 | locus YDR162C, strain NBP2, hits give low values 1.04 | locus YDR195W, strain ref2 0.959 | locus YDR297W, strain sur2, hits give low values 0.973 | locus YDR318W, strain mcm21, hits give low values 1 | locus YDR334W, strain swr1, hits give low values 0.998 | locus YDR335W, strain msn5, hits give low values 0.968 | locus YDR388W, hits give low values 0.99 | locus YDR392W, strain spt3, hits give low values 0.956 | locus YDR502C, strain sam2, hits give low values 0.961 | locus YEL003W, strain gim4, hits give low values 0.984 | locus YEL037C, strain rad23, hits give low values 0.99 | locus YEL061C, strain CIN8 (second series), hits give low values 0.983 | locus YEL061C, strain CIN8, hits give low values 1.01 | locus YER015W, strain faa2, hits give low values 1 | locus YER016W, strain bim1, hits give low values 1.01 | locus YER110C, hits give low values 0.969 | locus YER111C, strain swi4, hits give low values 0.991 | locus YER155C, strain BEM2 (second series), hits give low values 0.953 | locus YER155C, strain BEM2, hits give low values 0.994 | locus YER167W, strain BCK2, hits give low values 1.01 | locus YFR010W, strain ubp6, hits give low values 0.973 | locus YGL078C, strain dbp3, hits give low values 0.974 | locus YGL086W, strain mad1, hits give low values 0.996 | locus YGL167C, strain pmr1, hits give low values 0.988 | locus YGL173C, strain kem1, hits give low values 0.978 | locus YGL227W, strain vid30, hits give low values 0.975 | locus YGL240W, strain doc1, hits give low values 0.975 | locus YGL248W, strain PDE1, hits give low values 1.02 | locus YGL253W, strain hxk2, hits give low values 0.987 | locus YGR135W, strain pre9, hits give low values 0.991 | locus YGR252W, strain gcn5, hits give low values 0.898 | locus YHR013C, strain ard1, hits give low values 0.999 | locus YHR027C, strain rpn1, hits give low values 0.984 | locus YHR030C, strain SLT2, hits give low values 1.02 and 0.997 | locus YHR079C, strain IRE1 (second series), hits give low values 1 | locus YHR079C, strain IRE1, hits give low values 0.989 | locus YHR094C, strain hxt1, hits give low values 0.981 | locus YHR129C, strain ARP1, hits give low values 1.02 | locus YHR142W, strain chs7, hits give low values 0.998 | locus YHR200W, strain rpn10, hits give low values 1.01 | locus YIL066C, strain RNR3, hits give low values 1.01 | locus YIL073C, strain SPO22, hits give low values 0.972 | locus YIL125W, strain kgd1, hits give low values 0.993 | locus YIR030C, strain dcg1, hits give low values 0.986 | locus YJL092W, strain hpr5, hits give low values 0.99 | locus YJL095W, strain BCK1 (second series), hits give low values 0.986 | locus YJL095W, strain BCK1, hits give low values 1.05 and 0.999 | locus YJL115W, strain asf1, hits give low values 0.979 | locus YJL129C, strain trk1, hits give low values 0.955 | locus YJL134W, strain LCB3, hits give low values 1.01 | locus YJL154C, strain vps35, hits give low values 0.98 | locus YJL164C, strain tpk1, hits give low values 0.994 | locus YJL166W, strain qcr8, hits give low values 0.973 | locus YJL168C, strain set2, hits give low values 0.981 | locus YJL187C, strain SWE1 (second series), hits give low values 1.01 | locus YJL187C, strain SWE1, hits give low values 0.994
